The source of these data is PubChem BioAssay (NCATS).

Assay [1] deals with Lysosomal acid glucosylceramidase (Homo sapiens) (UniProt P04062). As to the kind of experiment: Glucocerebrosidase-p2 (AID 348; in the data active = potency below about 10 µM; also: potency is read from the fitted curve at half-maximal effect). To be noted: purified GBA, blue fluorogenic substrate, 40 min. The gist of the method: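 Compounds titrated from 0.6 nM upwards against 0.2 nM enzyme in pH 5.9 citric acid/KH2PO4, taurocholate, tween-20; blue fluorogenic substrate 80 uM, 40 min room temperature, stopped and read Ex 365/Em 440 for AC50.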
Lysosomal acid glucosylceramidase (Homo sapiens), sequence (P04062 whole entry, looked up): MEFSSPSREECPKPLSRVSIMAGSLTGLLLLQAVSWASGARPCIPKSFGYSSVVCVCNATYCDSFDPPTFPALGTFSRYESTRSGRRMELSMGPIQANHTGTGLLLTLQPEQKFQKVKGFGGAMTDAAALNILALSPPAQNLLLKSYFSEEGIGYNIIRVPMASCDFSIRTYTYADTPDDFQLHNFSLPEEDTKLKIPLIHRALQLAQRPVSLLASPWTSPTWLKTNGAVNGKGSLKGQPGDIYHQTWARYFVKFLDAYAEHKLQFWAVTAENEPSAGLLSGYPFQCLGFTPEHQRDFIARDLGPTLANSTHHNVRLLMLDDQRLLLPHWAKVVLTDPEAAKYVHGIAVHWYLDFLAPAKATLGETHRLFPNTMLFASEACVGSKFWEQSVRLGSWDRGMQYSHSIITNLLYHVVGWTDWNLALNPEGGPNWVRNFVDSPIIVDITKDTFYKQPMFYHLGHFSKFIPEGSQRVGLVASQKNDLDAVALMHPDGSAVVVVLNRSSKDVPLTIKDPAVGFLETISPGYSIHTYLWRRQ

The target of assay [2] is Cytochrome P450 1A2 (Homo sapiens) (UniProt P05177). In words: p450-cyp1a2 (AID 410; calls by dose curve; also: potency is read from the fitted curve at half-maximal effect;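 as to activity change, negative = inhibition: -100% = full effect of reference inhibitor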). The settings on record: recombinant CYP1A2, luciferin-ME demethylation, luminescence; series mostly up to 57 µM. The gist of the method:
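Human CYP1A2 (20nM) demethylated Luciferin-ME at its Km (100uM) in 100mM KPO4. After 10 min compound preincubation, NADPH regeneration ran the reaction 60 min at room temperature. Luciferin was read by luminescence, normalized to 57 uM furafylline.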

Assay [3] in a line: NFAT Signaling Pathway (AID 444; active = well fitted curve in either direction with a large enough effect, not every such curve was filed as active;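 also: carbachol stimulus at about its EC50 of 1 µM final; % is scaled to controls: 0 for no effect and ±100 for the full control effect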). The settings on record: Jurkat NFAT-bla M1, carbachol, beta-lactamase ratio, 5 h; at 7.69 µM (top of the series) unless noted. A digest of the protocol: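 Jurkat cells carrying an NFAT-driven β-lactamase reporter and co-transfected muscarinic M1 receptor were treated with compound plus carbachol (1 uM final, an EC50 level) for 5 h at 37 °C. CCF4 loading followed for 1 h at RT; 460/530 nm ratio gave %activity.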

A short description of assay [4]: Stat Signaling Pathway (AID 446; active = well fitted curve in either direction with a large enough effect, not every such curve was filed as active;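 also: ME-180 cervical cancer cells given 40 pM IL-6 alongside compound; SIE-controlled beta-lactamase reporter measured as 460/530 nm FRET emission ratio; % is scaled to controls: 0 for no effect and ±100 for the full control effect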). To be noted: ME-180 SIE beta-lactamase reporter, IL-6 stimulated, 5 h; at 7.69 µM (top of the series) unless noted. A digest of the protocol:
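IL-6/STAT signaling read in ME-180 cells via an SIE beta-lactamase reporter. Stimulus was 40 pM IL-6 (its AC50) for 5 hrs, so both activation and inhibition register.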

The target of assay [5] is Glucocorticoid receptor (Homo sapiens) (UniProt P04150). In words: GR-GFP Redistribution (AID 450;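 active = compounds whose dose series gives a full or clear partial fitted curve of increased nuclear translocation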; also: potency is read from the fitted curve at half-maximal effect). To be noted: U2OS GR-GFP nuclear translocation, laser cytometry, 2 h.
Glucocorticoid receptor (Homo sapiens), sequence (P04150 whole entry, looked up, the tested form may be a part): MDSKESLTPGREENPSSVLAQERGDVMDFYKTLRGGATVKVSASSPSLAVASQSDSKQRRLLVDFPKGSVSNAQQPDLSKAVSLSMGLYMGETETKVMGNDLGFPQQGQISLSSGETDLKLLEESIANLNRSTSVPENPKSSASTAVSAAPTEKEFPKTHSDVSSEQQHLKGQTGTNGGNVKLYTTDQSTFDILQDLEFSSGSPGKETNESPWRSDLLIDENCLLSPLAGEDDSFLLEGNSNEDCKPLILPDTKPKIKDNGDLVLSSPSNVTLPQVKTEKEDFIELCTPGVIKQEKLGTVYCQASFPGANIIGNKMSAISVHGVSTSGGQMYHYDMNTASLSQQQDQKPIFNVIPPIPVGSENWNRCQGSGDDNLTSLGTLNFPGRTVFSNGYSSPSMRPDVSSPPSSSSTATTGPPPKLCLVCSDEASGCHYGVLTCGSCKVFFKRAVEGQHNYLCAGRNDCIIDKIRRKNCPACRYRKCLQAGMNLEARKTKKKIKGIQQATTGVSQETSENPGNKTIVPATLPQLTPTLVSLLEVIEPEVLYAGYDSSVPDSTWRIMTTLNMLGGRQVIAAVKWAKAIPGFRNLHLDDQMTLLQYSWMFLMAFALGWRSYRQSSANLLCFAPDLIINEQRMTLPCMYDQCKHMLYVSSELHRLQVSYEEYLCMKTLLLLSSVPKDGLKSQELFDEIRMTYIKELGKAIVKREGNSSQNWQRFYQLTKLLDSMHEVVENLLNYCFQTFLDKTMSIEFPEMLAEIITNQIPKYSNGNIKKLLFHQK
Assay [6] shares this target. In words: GR-EFC Redistribution (AID 451; calls by dose curve; also: potency is read from the fitted curve at half-maximal effect). The settings on record: CHO-K1 GR-EFC translocation, beta-gal luminescence, 2 h. The gist of the method: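 CHO-K1 cells stably expressing nuclear-localized β-gal enzyme acceptor and GR fused C-terminally to the enzyme donor fragment; ligand-driven nuclear translocation restores β-gal by complementation. Compounds titrated up to 46 uM final, 2 h at 37 °C; luminescence read.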

In assay [7] the target is Mitogen-activated protein kinase 10 (Mus musculus) (UniProt Q61831). As to the kind of experiment: JNK3 AlphaScreen Assay (AID 530; active = well fitted curve in either direction with a large enough effect, not every such curve was filed as active;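 also: kinase came from lysate of stimulated human HepG2 cells; % is scaled to controls: 0 for no effect and ±100 for the full control effect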). To be noted: JNK3 lysate, c-Jun phosphorylation; series mostly up to 57.1 µM. The gist of the method: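 JNK3 came from HepG2 lysates pre-activated with IL-1beta and TNF-alpha and phosphorylated biotinylated GST-cJun (1-79) at 10 uM ATP, pH 7.6, room temperature. Compounds were titrated. AlphaScreen signal used anti-phospho-cJun (Ser73) antibody.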

Assay [8] deals with Cytochrome P450 3A4 (Homo sapiens) (UniProt P08684). In words: qHTS Assay for Inhibitors and Substrates of Cytochrome P450 3A4 (AID 884). Also: potency is read from the fitted curve at half-maximal effect; nearly all actives have a fitted effect of over 50% in size. To be noted: recombinant CYP3A4, Luciferin-PPXE luminescence; series mostly up to 57.1 µM. A digest of the protocol:
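20 nM human CYP3A4 with 25 uM Luciferin-PPXE (at KM) in 200 mM KPO4, preincubated 10 min with compound; NADPH regeneration started a 60 min RT reaction. Luciferin detected by luminescence, normalized to 57 uM ketoconazole as full inhibition.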
(Quantitative high-throughput screening tests each substance at several concentrations.)

For assay [9] the target is unchanged. In words: qHTS Assay for Activators of Cytochrome P450 3A4 (AID 885). Also: nearly all actives have a fitted effect of over 65% in size. The settings on record: recombinant CYP3A4, Luciferin-PPXE luminescence, 60 min; series mostly up to 57.1 µM. The gist of the method: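 Quantitative HTS format: compounds preincubated with 20nM human CYP3A4 and Luciferin-PPXE substrate at KM, reaction started by NADPH regeneration, stopped after 60 min, luciferase luminescence read 20 min later.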

Assay [10] in a line: qHTS Assay for Lipid Storage Modulators (AID 1519; calls by dose curve). The settings on record: Drosophila S3 cells, BODIPY lipid droplet/cell ratio, laser cytometry, cells loaded with oleic acid; for activity change, negative = inhibition: at 57.5 µM (top of the series). A digest of the protocol: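 Cells seeded at 5,000 per well were treated with compounds over a concentration series and loaded with oleic acid (400 uM, as added). Lipid droplet fluorescence (488 nm excitation, 500-530 nm channel) was read by laser-scanning cytometry and normalized to 20 uM Triacsin C.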

For assay [11], the target named is Dual specificity protein kinase CLK4 (Homo sapiens) (UniProt Q9HAZ1). As to the kind of experiment: qHTS Assay for Inhibitors of CDC-like Kinase 4 (ADP-FP Assay) (AID 1795). Also: nearly all actives have a fitted effect of over 60% in size. Also: potency is read from the fitted curve at half-maximal effect. To be noted: Transcreener ADP fluorescence polarization; series mostly up to 50 µM. A digest of the protocol:
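Inhibition of ADP formation by 6.25 nM Clk4 is measured using 1 uM ATP and 100 uM RS repeat peptide over one hour. Produced ADP displaces a fluorescent tracer from antibody, lowering polarization.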

Assay [12] concerns the target Ubiquitin carboxyl-terminal hydrolase 1 (Homo sapiens) (UniProt O94782). As to the kind of experiment: Inhibitors of USP1/UAF1: Pilot qHTS (AID 504865).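 Also: rhodamine fluorescence freed from ubiquitin-rhodamine substrate followed over time; top concentration of the series differs between compounds; % is scaled to controls: 0 for no effect and ±100 for the full control effect; nearly all actives have a fitted effect of over 35% in size.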 To be noted: purified USP1/UAF1, Ub-rhodamine cleavage fluorescence; series mostly up to 54.9 µM. A digest of the protocol: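 Kinetic fluorescence assay: 1nM USP1/UAF1, 15 min compound preincubation, then 150nM Ub-Rho; 480/540 nm.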

Assay [13] is described as follows: Primary qHTS for small molecule stabilizers of the endoplasmic reticulum resident proteome: Secreted ER Calcium Modulated Protein (SERCaMP) assay (AID 1508630). Also: % is scaled to controls: 0 for no effect and ±100 for the full control effect. The settings on record: SH-SY5Y GLuc-SERCaMP (Gaussia luciferase released on ER calcium loss) secretion, thapsigargin, luminescence; series mostly up to 38.4 µM. The gist of the method:
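GLuc-SERCaMP-expressing SH-SY5Y cells, pretreated 16 h with compound, are challenged with thapsigargin to empty ER calcium stores; after 4 h, coelenterazine is added directly to the medium and luminescence is imaged.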

The nature of assay [14]: AP1 Signaling Pathway (AID 357; active = well fitted curve in either direction with a large enough effect, not every such curve was filed as active). The settings on record: ME-180 AP-1-bla reporter, EGF-induced, beta-lactamase ratio, 5 h; at 7.69 µM (top of the series) unless noted. A digest of the protocol: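 Beta-lactamase reporter under AP-1 response element, ME-180 background. Stimulus: EC50 EGF. Compound exposure 5 h, 37 °C. Detection: CCF4, 2.5 h RT, 460/530 nm. Values: AC50 from titration.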

Assay [15] concerns the target Dual specificity protein kinase CLK4 (Homo sapiens) (UniProt Q9HAZ1). In words: qHTS Assay for Inhibitors of CDC-like Kinase 4 (ADP-Glo Assay) (AID 1771). Also: % is scaled to controls: 0 for no effect and ±100 for the full control effect; nearly all actives have a fitted effect of over 70% in size. The settings on record: recombinant CLK4, ADP-Glo luminescence; series mostly up to 80 µM. The gist of the method:
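Clk4 (25 nM) was incubated 1 hr at room temperature with 100 uM RS repeat peptide and 1 uM ATP in buffer with 2 mM MgCl2, 0.5 mM EGTA, 2.5 mM DTT. ADP formed was quantified by ADP-Glo luminescence.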

Assay [16] can be described thus: qHTS Assay for Identification of Small Molecule Agonists for Hypoxia Response Element Signaling Pathway (AID 914; active = well fitted activation curve with a large enough effect in the signal ratio, with a control signal flat, not every such curve was filed as active; the % refers to the signal ratio; also: % of control where 0% means no effect). The settings on record: ME-180 (cervical carcinoma) HRE-bla reporter, beta-lactamase ratio, CoCl2, 17 h; activation: stronger effect = higher value. The gist of the method:
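In Opti-MEM containing 0.5% dialyzed FBS and 10 mM HEPES, ME-180 HRE-bla cells received a compound titration and EC50 CoCl2. They were incubated 17 hours, then CCF4-loaded 2.5 hours at room temperature before ratio reading.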

The target in assay [17] is 3',5'-cyclic-AMP phosphodiesterase 4B (Homo sapiens) (UniProt Q07343). In words: qHTS Assay for Inhibitors of PDE-IV (AID 607; active = well fitted activation curve with a large enough effect in the main read-out, with a control signal flat, not every such curve was filed as active; also: % of control where 0% means no effect). The settings on record: HEK293 ACTOne CNG channel cells, membrane potential fluorescence; series mostly up to 22.9 µM. The gist of the method: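 Live HEK293 cells with a modified cyclic nucleotide-gated (CNG) channel report intracellular cAMP via membrane-potential dye fluorescence (ex 535/em 590 nm). Endogenous PDE-IV was targeted. Compounds were tested at up to 22.9 uM final; RO 20-1724 100 uM served as control.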
3',5'-cyclic-AMP phosphodiesterase 4B (Homo sapiens), sequence (Q07343 whole entry, looked up): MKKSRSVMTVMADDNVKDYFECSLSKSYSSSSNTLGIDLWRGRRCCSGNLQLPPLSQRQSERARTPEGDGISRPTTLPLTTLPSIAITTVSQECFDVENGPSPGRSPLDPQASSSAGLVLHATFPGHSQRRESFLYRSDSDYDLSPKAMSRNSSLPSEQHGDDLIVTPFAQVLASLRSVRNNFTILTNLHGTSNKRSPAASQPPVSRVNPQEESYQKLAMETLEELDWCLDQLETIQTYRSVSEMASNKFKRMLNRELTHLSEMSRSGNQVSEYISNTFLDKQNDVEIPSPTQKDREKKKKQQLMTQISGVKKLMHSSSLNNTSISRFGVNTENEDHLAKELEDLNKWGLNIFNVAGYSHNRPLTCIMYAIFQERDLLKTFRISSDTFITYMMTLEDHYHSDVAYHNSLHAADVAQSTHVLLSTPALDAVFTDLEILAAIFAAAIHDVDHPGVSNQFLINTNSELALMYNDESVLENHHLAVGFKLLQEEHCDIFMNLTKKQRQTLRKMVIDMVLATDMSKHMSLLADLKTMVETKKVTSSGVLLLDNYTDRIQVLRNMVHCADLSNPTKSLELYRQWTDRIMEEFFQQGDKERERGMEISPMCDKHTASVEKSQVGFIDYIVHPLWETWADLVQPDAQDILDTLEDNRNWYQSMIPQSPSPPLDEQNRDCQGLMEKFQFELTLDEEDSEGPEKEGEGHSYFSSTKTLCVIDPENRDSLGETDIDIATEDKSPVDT

The target of assay [18] is Cytochrome P450 2C19 (Homo sapiens) (UniProt P33261). In words: qHTS Assay for Inhibitors and Substrates of Cytochrome P450 2C19 (AID 899). Also: % is scaled to controls: 0 for no effect and ±100 for the full control effect; nearly all actives have a fitted effect of over 60% in size. To be noted: recombinant CYP2C19, luciferin-H EGE luminescence; series mostly up to 57.1 µM. A digest of the protocol: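 Human CYP2C19 (5nM) with Luciferin-H EGE at 10uM (its KM) in 50mM KPO4 was preincubated with compound for 10 min at 37C. NADPH regeneration started a 60 min 37C reaction. Luciferin was read by luminescence, normalized to 57uM ketoconazole.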
Cytochrome P450 2C19 (Homo sapiens), sequence (P33261 whole entry, looked up): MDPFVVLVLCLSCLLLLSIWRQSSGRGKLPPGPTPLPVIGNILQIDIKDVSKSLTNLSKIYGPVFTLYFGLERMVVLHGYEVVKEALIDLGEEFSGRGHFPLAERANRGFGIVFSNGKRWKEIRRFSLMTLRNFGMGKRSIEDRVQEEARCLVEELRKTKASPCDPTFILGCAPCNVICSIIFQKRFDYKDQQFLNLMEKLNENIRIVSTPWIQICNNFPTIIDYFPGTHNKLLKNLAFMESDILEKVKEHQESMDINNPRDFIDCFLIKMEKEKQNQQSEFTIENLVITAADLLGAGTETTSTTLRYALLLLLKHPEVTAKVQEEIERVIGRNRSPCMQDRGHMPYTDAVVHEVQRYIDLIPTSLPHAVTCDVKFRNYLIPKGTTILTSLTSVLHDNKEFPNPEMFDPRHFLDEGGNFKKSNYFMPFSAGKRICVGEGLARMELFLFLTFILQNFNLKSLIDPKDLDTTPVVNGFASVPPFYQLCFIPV

[19] abbreviates: measured here: cell count channel max response.
The mark [20] stands for this setting: measured here: lipid channel max response.

Structures are written as SMILES. Results filed as inconclusive are left out. Calls of active or inactive are those of the source. Unless noted, calls follow the shape of the dose curve; as a rule, active = well fitted curve in the direction sought with a large enough effect; inconclusive = small, poorly fitted or top-dose-only effect, or another doubt; inactive = no such curve, though single readings can be large; an effect the other way counts as inactive or inconclusive.

Cytochrome P450 3A4 (Homo sapiens), sequence (P08684 whole entry, looked up): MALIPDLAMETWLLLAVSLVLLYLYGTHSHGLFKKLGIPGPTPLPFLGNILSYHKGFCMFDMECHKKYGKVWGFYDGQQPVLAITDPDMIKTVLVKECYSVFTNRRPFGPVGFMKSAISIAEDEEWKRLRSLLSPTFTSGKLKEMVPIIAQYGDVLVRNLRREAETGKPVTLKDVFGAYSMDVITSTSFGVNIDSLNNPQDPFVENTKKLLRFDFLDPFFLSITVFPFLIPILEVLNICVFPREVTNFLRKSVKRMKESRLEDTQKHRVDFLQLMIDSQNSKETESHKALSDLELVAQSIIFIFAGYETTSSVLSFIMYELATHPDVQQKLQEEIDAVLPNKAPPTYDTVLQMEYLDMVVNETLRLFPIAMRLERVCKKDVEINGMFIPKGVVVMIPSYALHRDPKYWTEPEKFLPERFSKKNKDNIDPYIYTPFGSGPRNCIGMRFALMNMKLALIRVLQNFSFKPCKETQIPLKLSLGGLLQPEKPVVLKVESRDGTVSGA
Dual specificity protein kinase CLK4 (Homo sapiens), sequence (Q9HAZ1 whole entry, looked up): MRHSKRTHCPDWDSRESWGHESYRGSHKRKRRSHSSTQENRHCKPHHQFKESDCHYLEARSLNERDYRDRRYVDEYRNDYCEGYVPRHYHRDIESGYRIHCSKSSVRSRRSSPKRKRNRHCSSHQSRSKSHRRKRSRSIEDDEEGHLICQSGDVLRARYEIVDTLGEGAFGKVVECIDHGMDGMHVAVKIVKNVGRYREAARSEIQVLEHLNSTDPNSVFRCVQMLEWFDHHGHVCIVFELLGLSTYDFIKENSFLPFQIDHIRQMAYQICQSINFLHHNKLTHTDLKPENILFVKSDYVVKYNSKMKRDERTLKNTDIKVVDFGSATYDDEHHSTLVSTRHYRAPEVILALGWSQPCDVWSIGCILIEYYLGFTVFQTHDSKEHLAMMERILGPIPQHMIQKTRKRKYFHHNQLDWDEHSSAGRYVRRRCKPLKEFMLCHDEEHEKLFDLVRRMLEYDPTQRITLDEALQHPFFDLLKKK
Cytochrome P450 1A2 (Homo sapiens), sequence (P05177 whole entry, looked up): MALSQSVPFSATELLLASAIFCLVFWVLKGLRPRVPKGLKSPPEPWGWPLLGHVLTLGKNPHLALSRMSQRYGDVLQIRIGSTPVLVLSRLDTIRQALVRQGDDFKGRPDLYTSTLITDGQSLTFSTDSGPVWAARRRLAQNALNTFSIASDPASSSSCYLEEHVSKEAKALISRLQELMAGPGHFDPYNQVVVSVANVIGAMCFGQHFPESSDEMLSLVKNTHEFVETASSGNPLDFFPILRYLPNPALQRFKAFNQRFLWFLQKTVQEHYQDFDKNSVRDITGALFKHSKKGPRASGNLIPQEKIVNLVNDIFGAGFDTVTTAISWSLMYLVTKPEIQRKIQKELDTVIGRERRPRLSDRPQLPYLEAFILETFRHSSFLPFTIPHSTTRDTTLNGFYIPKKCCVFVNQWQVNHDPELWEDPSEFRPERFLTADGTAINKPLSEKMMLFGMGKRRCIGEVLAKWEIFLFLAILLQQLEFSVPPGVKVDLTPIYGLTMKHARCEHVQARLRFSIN
Ubiquitin carboxyl-terminal hydrolase 1 (Homo sapiens), sequence (O94782 whole entry, looked up): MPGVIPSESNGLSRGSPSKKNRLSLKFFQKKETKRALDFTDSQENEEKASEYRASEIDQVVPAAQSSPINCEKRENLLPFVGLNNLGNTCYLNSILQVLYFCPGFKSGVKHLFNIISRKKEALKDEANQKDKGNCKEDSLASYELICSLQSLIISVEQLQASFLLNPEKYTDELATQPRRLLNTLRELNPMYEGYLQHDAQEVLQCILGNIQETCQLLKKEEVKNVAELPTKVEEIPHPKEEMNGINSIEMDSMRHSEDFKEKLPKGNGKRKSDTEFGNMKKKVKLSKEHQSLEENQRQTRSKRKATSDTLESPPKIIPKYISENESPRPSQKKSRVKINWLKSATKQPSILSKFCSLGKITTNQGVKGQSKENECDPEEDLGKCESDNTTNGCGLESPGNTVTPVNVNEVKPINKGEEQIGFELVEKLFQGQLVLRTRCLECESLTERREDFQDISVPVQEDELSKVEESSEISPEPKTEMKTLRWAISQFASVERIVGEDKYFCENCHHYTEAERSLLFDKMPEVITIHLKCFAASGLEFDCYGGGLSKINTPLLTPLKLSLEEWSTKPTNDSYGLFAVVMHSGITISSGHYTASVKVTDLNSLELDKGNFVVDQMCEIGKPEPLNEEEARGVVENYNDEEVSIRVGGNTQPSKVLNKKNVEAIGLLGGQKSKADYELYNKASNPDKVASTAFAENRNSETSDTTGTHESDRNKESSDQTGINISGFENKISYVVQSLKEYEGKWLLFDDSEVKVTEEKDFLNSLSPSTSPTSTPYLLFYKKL

As for `COc1cccc(Nc2ncc3nc(C)c(=O)n(Cc4cccs4)c3n2)c1`, the Potency in assay [1] is > 11.4 µM (inactive); in assay [2], 2.51 µM (active); in [5], > 9.22 µM (inactive); in [6], > 46 µM (inactive); in [8], 3.98 µM (active). Further, the values for the activity change, negative = inhibition in [3] and in [10] were -29.6% (inactive) and -16.2% (inactive), respectively. In [4], the activity, negative = inhibition was -12.1% (inactive). The result in assay [7] was inactive. For the same compound, the Potency entry in assay [9], in assay [11], in [12] and in assay [13] was “inactive” throughout. Further, the max response is 12.9% in assay [10] (setting [19]) and -8.07% in assay [10] (setting [20]).
For `CN(C)C(=O)c1ccc(-c2cncnc2N2CCNCC2)cc1`, the Potency in assay [1] was > 11.4 µM (inactive); in assay [5], > 46 µM (inactive); in [6] it was > 46 µM (inactive). The results for the activity change, negative = inhibition in assay [14], in assay [3] and in assay [10] were -5.59% (inactive), 10.6% (inactive) and 5.34% (inactive), respectively. For the same compound, the Potency entry in assay [2], in [15], in assay [11], in assay [12] and in assay [13] was “inactive” in each case. For the same compound, the activity, negative = inhibition in assay [4] is 9.81% (inactive). In addition, the compound was called inactive in assay [7]. The max response in [10] (setting [19]) was found to be 16.8%; in assay [10] (setting [20]), 20.2%.
Turning to `CCNc1ncc2nc(-c3cn(C)c4ccccc34)c(=O)n(-c3ccc(OC)cc3)c2n1`, the Potency in assay [1] was > 11.4 µM (inactive); in assay [5], > 9.22 µM (inactive); in [6] it was > 46 µM (inactive). Also, the activity change, negative = inhibition in assay [14] is -24.5% (inactive); in assay [3] it was -8.46% (inactive); in assay [10], 5.38% (inactive). Also, the activity, negative = inhibition in assay [4] was -5.46% (inactive). For the same compound, the result in assay [7] was inactive. Moreover, the activation in assay [16] is -6.54% (inactive). The max response in assay [10] (setting [19]) amounted to 20.6%; in [10] (setting [20]) it was 23%. Besides, the Potency result in assay [15], in [11], in assay [12] and in assay [13] was “inactive” in each case.
Consider `CS(=O)(=O)Nc1cccc(-c2ccc3ncnc(NC4CC4)c3c2)c1`, for which the results for the activity change, negative = inhibition in [14], in [3] and in assay [10] were -14.5% (inactive), -15.5% (inactive) and -3.87% (inactive), respectively. Also, the Potency in assay [2] is 0.631 µM (active); in assay [5], > 46 µM (inactive); in assay [6] it was > 46 µM (inactive); in [11], 4.47 µM (active). Moreover, in [4], the activity, negative = inhibition is -20.6% (inactive). The outcome in assay [7] was inactive. In addition, the Potency result in assay [17], in [9], in assay [18], in assay [12] and in assay [13] was “inactive” each time. Moreover, the max response was -8.29% in assay [10] (setting [19]) and -10.1% in assay [10] (setting [20]).
Take `Cc1cnc(CNc2ncncc2-c2cccc(C#N)c2)cn1`: the Potency in [1] is > 11.4 µM (inactive); in assay [2] it was 12.6 µM (active); in assay [5], > 46 µM (inactive); in [6], > 46 µM (inactive). In addition, the activity change, negative = inhibition was 15% (inactive) in assay [14], 1.24% (inactive) in [3] and 8.03% (inactive) in assay [10]. The activity, negative = inhibition in [4] was 9.2% (inactive). In assay [7], the result was inactive. The Potency entry in assay [17], in assay [9], in [12] and in assay [13] was “inactive” throughout. The figures for the max response in [10] (setting [19]) and in assay [10] (setting [20]) were 20.9% and 25.3%, respectively.
For `CCNc1ncc2nc(-c3cc(F)cc(F)c3)c(=O)n(C[C@H]3CCCO3)c2n1`, the Potency was > 11.4 µM (inactive) in [1], 3.16 µM (active) in assay [2], > 9.22 µM (inactive) in [5] and > 46 µM (inactive) in assay [6]. In addition, the activity change, negative = inhibition in [14] is 7.28% (inactive); in [3], 8.04% (inactive); in assay [10], 6.72% (inactive). In addition, the activity, negative = inhibition in assay [4] was -1.58% (inactive). The result in [7] was inactive. Moreover, the Potency entry in [17], in assay [9], in assay [15], in assay [11], in [12] and in assay [13] was “inactive” in each case. Also, the figures for the max response in assay [10] (setting [19]) and in assay [10] (setting [20]) were 13.4% and 19%, respectively.
